This note sets out measurements from PubChem BioAssay (NCATS).

The structures appear in SMILES notation. Results filed as inconclusive are left out. A number with no mark means an inactive call. Active and inactive are the calls of the source. Calls come from the whole dose curve; as a rule, active = well fitted curve in the direction sought with a large enough effect; inconclusive = small, poorly fitted or top-dose-only effect, or another doubt; inactive = no such curve, though single readings can be large; an effect the other way counts as inactive or inconclusive.
Potency is the fitted concentration of half-maximal effect.

One experiment is described as follows: qHTS of pediatric cancer cell lines to identify multiple opportunities for drug repurposing: Primary screen for DAOY cells (AID 1347090).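 For activity change, negative = cytotoxic: plate controls were DMSO for no effect and bortezomib for full effect.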 Note: nearly all actives have a fitted effect of over 55% in size. The conditions noted are these: DAOY medulloblastoma viability, CellTiter-Glo luminescence, 48 h; series mostly up to 46 µM; activity change, negative = cytotoxic: at the top concentration. Put shortly: (§1)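 Eight- or eleven-point concentration series, 48 h treatment at 37 degrees C in growth media; readout CellTiter-Glo luminescence. Potency and efficacy were taken from the concentration-response curves.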
(In qHTS, concentration-response curves come from the screen itself.)
Turning to `CCc1cc(C(C)=NOCc2ccc(C3CCCCC3)c(C(F)(F)F)c2)ccc1CN1CC(C(=O)O)C1`, the Potency was 590 nM (active).
Take `Cc1cn([C@@H]2O[C@H](CO)[C@@H](O)[C@H]2F)c(=O)[nH]c1=O`: the “activity change, negative = cytotoxic” value is 10.8%.
On the same count and under the same terms, the value for `O=C(Nc1ccc(Oc2ccnc3[nH]ccc23)c(F)c1)c1cccn(-c2ccc(F)cc2)c1=O` was -12%.
Same read-out and setting: next, `CC1(C)O[C@@H]2C[C@H]3[C@@H]4CCC5=CC(=O)C=C[C@]5(C)[C@@H]4[C@@H](O)C[C@]3(C)[C@]2(C(=O)CO)O1`: -12.1%; `Cc1cc(C(=O)NOCCO)c(Nc2ccc(I)cc2F)n(C)c1=O`: -16.4%; `OCc1ccccc1O[C@@H]1O[C@H](CO)[C@H](O)[C@H](O)[C@H]1O`: 4.57%.
With `Cc1ccccc1C(=O)Nc1ccc(C(=O)N2CCCC(O)c3cc(Cl)ccc32)c(C)c1` (stereo unspecified), the “activity change, negative = cytotoxic” value is -19.8%.
As for `COc1ccc(Nc2cc(-c3cnc(N)nc3)nc(N3CCOCC3)n2)cn1`, the Potency was 4690 nM (active).
On to `O=C(O)CCCCC(CCSCc1ccccc1)SCc1ccccc1` (stereo unspecified), for which the Potency is 23500 nM (active).
As to `Cc1noc(-c2ccc(CSCCC(=O)O)cc2)c1NC(=O)OC(C)c1ccccc1Cl` (stereo unspecified), the “activity change, negative = cytotoxic” value was -18.8%.
On the same count and under the same terms, the value for `CCCCC(=O)O[C@]1(C(=O)CO)[C@@H](C)C[C@H]2[C@@H]3CCC4=CC(=O)C=C[C@]4(C)[C@@]3(F)[C@@H](O)C[C@@]21C` was -10.5%; that for `C[N+]1(C)[C@@H]2C[C@@H](OC(=O)C(O)(c3cccs3)c3cccs3)C[C@H]1[C@@H]1O[C@@H]12` was 8.83%.
Same read-out and setting: next, `CC1(C)[C@H](O[C@H]2O[C@H](C(=O)O)[C@@H](O)[C@H](O)[C@H]2O[C@@H]2O[C@H](C(=O)O)[C@@H](O)[C@H](O)[C@H]2O)CC[C@@]2(C)[C@H]1CC[C@]1(C)[C@H]2C(=O)C=C2[C@H]3C[C@@](C)(C(=O)O)CC[C@]3(C)CC[C@]21C`: 6.15%; `C[C@H](O)[C@@H]1C(=O)N2C(C(=O)O)=C(S[C@@H]3CN[C@H](CNS(N)(=O)=O)C3)[C@@H](C)[C@@H]12`: -2.75%.
Consider `CN[C@H]1[C@@H](O)[C@@H]2O[C@@H]3O[C@H](C)CC(=O)[C@]3(O)O[C@@H]2[C@@H](NC)[C@H]1O`, for which the Potency was 296 nM (active).
As to `NC1=N[C@H]2[C@H](CS[C@H]2CCCCC(=O)O)N1`, the “activity change, negative = cytotoxic” value is 8.29% [at 16.1 µM].
Same read-out and setting: next, `COC(=O)[C@@H]1CC2=CC(=O)CC[C@]2(C)[C@@]23O[C@@H]2C[C@@]2(C)[C@H](CC[C@@]24CCC(=O)O4)[C@@H]13`: 10.7%; `O=C(C[C@@H]1CC=CCCC(=O)O[C@H](c2ccccc2)CNC1=O)NCc1ccc(Cl)cc1`: -9.67%; `CON=C(C(=O)N[C@@H]1C(=O)N2C(C(=O)O)=C(Cn3ccc(=N)n3CCO)CS[C@H]12)c1csc(N)n1`: -4.12%.
The same measure, in the same setting: the value for `CCN1CCN(C(=O)N[C@H](C(=O)N[C@@H]2C(=O)N3C(C(=O)O)=C(CSc4nnnn4C)CS[C@@H]23)c2ccc(O)cc2)C(=O)C1=O` was 8.24% [at 9.22 µM]; that for `OC[C@@H](O)[C@@H](O)[C@H](O)[C@@H](O)CO` was 6.13%.
Take `C=Cc1c(C)c2cc3nc(cc4[nH]c(cc5nc(cc1[nH]2)C(C)=C5CCC(=O)O)c(CCC(=O)OC)c4C)[C@@]1(C)C3=CC=C(C(=O)OC)[C@H]1C(=O)OC`: the Potency is 187 nM (active).
As for `COc1ccc2cc([S+]([O-])Cc3ncc(C)c(OC)c3C)nc2c1`, the “activity change, negative = cytotoxic” value was -9.73%.

The next experiment in a line: qHTS of pediatric cancer cell lines to identify multiple opportunities for drug repurposing: Primary screen for SJ-GBM2 cells (AID 1347091).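 For activity change, negative = cytotoxic: plate controls were DMSO neutral control for no effect and bortezomib for full effect.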 The conditions noted are these: SJ-GBM2 viability, CellTiter-Glo luminescence, 48 h; series mostly up to 46 µM; activity change, negative = cytotoxic: at the top concentration. The gist of the method:
as §1
With `C[C@@]12C[C@@]3(O)O[C@@H](O1)[C@]1(COC(=O)c4ccccc4)[C@@H]3C[C@@]12O[C@@H]1O[C@H](CO)[C@@H](O)[C@H](O)[C@@H]1O`, the “activity change, negative = cytotoxic” value was 6.3%.
Turning to `C=C1C[C@@]2(O)O[C@@]3(C[C@H]2C(C)C)[C@H](C)CC[C@H]13`, the “activity change, negative = cytotoxic” value is 17%.
Still for that read-out and setting: the value for `O=c1[nH]c(=O)n([C@H]2C[C@@H](O)[C@@H](CO)O2)cc1C=CBr` was 9.09%.
`CC(=O)C1=C(O)C=C2Oc3c(C(C)=O)c(O)c(C)c(O)c3C2(C)C1=O` (stereo unspecified): the Potency is 2350 nM (active).
Take `CC(C)N(CC[C@H](c1ccccc1)c1cc(CO)ccc1O)C(C)C`: the “activity change, negative = cytotoxic” value was -3.96%.
On the same count and under the same terms, the value for `COc1ccc([C@@H]2CNC(=O)C2)cc1OC1CCCC1` was 20.1%.
For the compound `CNC(=O)Nc1ccc(-c2nc(N3CC4CCC(C3)O4)c3cnn(C4CCC5(CC4)OCCO5)c3n2)cc1`, the Potency is 29.6 nM (active).
`CC(=O)N[C@H]1[C@@H]([C@H](O)[C@H](O)CO)OC(C(=O)O)=C[C@@H]1N=C(N)N`: the “activity change, negative = cytotoxic” value is 2.32%.
The same measure, in the same setting: next, `CON=C(C(=O)N[C@@H]1C(=O)N2C(C(=O)O)=C(CSC(=O)c3ccco3)CS[C@H]12)c1csc(N)n1`: 19.4%.
Take `CC(=O)O[C@H]1C[C@@H]2CC[C@H]3[C@H]4C[C@H]([N+]5(C)CCCCC5)[C@@H](OC(C)=O)[C@@]4(C)CC[C@@H]3[C@@]2(C)C[C@H]1[N+]1(C)CCCCC1`: the “activity change, negative = cytotoxic” value is 14.1%.
Regarding `Cc1ccc2nc(NCCN)c3ncc(C)n3c2c1`, the Potency was 11800 nM (active).
For `Cc1cn([C@@H]2O[C@H](CO)[C@@H](O)[C@H]2F)c(=O)[nH]c1=O`, the “activity change, negative = cytotoxic” value was 26.6%.
Turning to `O=C(Nc1ccc(Oc2ccnc3[nH]ccc23)c(F)c1)c1cccn(-c2ccc(F)cc2)c1=O`, the Potency is 16600 nM (active).
Turning to `Cc1cc(C(=O)NOCCO)c(Nc2ccc(I)cc2F)n(C)c1=O`, the “activity change, negative = cytotoxic” value is 14.4%.
The same measure, in the same setting: the value for `OCc1ccccc1O[C@@H]1O[C@H](CO)[C@H](O)[C@H](O)[C@H]1O` was 20.5%; that for `Cc1ccccc1C(=O)Nc1ccc(C(=O)N2CCCC(O)c3cc(Cl)ccc32)c(C)c1` (stereo unspecified) was -26.7%.
As to `COc1ccc(Nc2cc(-c3cnc(N)nc3)nc(N3CCOCC3)n2)cn1`, the Potency is 4180 nM (active).
`Cc1noc(-c2ccc(CSCCC(=O)O)cc2)c1NC(=O)OC(C)c1ccccc1Cl` (stereo unspecified): the “activity change, negative = cytotoxic” value was 27%.
Same read-out and setting: the value for `CCCCC(=O)O[C@]1(C(=O)CO)[C@@H](C)C[C@H]2[C@@H]3CCC4=CC(=O)C=C[C@]4(C)[C@@]3(F)[C@@H](O)C[C@@]21C` was -8.25%; that for `CC1(C)[C@H](O[C@H]2O[C@H](C(=O)O)[C@@H](O)[C@H](O)[C@H]2O[C@@H]2O[C@H](C(=O)O)[C@@H](O)[C@H](O)[C@H]2O)CC[C@@]2(C)[C@H]1CC[C@]1(C)[C@H]2C(=O)C=C2[C@H]3C[C@@](C)(C(=O)O)CC[C@]3(C)CC[C@]21C` was 18.3%.
On to `CN[C@H]1[C@@H](O)[C@@H]2O[C@@H]3O[C@H](C)CC(=O)[C@]3(O)O[C@@H]2[C@@H](NC)[C@H]1O`, for which the Potency is 590 nM (active).
On to `NC1=N[C@H]2[C@H](CS[C@H]2CCCCC(=O)O)N1`, for which the “activity change, negative = cytotoxic” value is 18.4% [at 16.1 µM].
The same measure, in the same setting: the value for `COC(=O)[C@@H]1CC2=CC(=O)CC[C@]2(C)[C@@]23O[C@@H]2C[C@@]2(C)[C@H](CC[C@@]24CCC(=O)O4)[C@@H]13` was 12.9%.
The same measure, in the same setting: next, `O=C(C[C@@H]1CC=CCCC(=O)O[C@H](c2ccccc2)CNC1=O)NCc1ccc(Cl)cc1`: -1.07%; `CON=C(C(=O)N[C@@H]1C(=O)N2C(C(=O)O)=C(Cn3ccc(=N)n3CCO)CS[C@H]12)c1csc(N)n1`: 6.42%.
With `CCN1CCN(C(=O)N[C@H](C(=O)N[C@@H]2C(=O)N3C(C(=O)O)=C(CSc4nnnn4C)CS[C@@H]23)c2ccc(O)cc2)C(=O)C1=O`, the activity change, negative = cytotoxic was 24.4% [at 9.22 µM].
Turning to `C=Cc1c(C)c2cc3nc(cc4[nH]c(cc5nc(cc1[nH]2)C(C)=C5CCC(=O)O)c(CCC(=O)OC)c4C)[C@@]1(C)C3=CC=C(C(=O)OC)[C@H]1C(=O)OC`, the Potency was 590 nM (active).
Turning to `COc1ccc2cc([S+]([O-])Cc3ncc(C)c(OC)c3C)nc2c1`, the “activity change, negative = cytotoxic” value is 46.1%.
